Compound activity (PubChem BioAssay)
Shown are actives, neighbours in structure and some others; about 5.6% of the full set was active somewhere.
Six1-Eya2 inh = blocks human Six1 binding to Eya2 | AlphaScreen GST-Six1/His-Eya2 binding, biochemical; stronger effect = lower value | activity change, % (test concentration not listed) | 0.56% of 360,000 active; in the data active = activity change below about -65%; inconclusive = mostly about -30% to -63%
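GST-Six1 + His-Eya2 (5X stock: 250/500 nM); Tris pH 8.0, 300 mM NaCl, 0.05% BSA, 0.02% Tween 20; GSH donor/Ni acceptor beads; 1 h 37 °C dark; AlphaScreen readout.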
RORg inh = ROR gamma (mouse) transcription inhibition; AID 2551; P51450; Drosophila S2 Gal4-RORgamma UAS-luciferase reporter, 20 h; Potency, µM (doses to about 53.6 µM), for inactives: at the highest dose activity change, negative = inhibition, hits mostly inhibitors; 5.4% of 310,000 active; note: potency is the fitted concentration of half-maximal effect; nearly all actives have a fitted effect of over 60% in size
Target sequence (P51450 whole entry, looked up, the tested form may be a part): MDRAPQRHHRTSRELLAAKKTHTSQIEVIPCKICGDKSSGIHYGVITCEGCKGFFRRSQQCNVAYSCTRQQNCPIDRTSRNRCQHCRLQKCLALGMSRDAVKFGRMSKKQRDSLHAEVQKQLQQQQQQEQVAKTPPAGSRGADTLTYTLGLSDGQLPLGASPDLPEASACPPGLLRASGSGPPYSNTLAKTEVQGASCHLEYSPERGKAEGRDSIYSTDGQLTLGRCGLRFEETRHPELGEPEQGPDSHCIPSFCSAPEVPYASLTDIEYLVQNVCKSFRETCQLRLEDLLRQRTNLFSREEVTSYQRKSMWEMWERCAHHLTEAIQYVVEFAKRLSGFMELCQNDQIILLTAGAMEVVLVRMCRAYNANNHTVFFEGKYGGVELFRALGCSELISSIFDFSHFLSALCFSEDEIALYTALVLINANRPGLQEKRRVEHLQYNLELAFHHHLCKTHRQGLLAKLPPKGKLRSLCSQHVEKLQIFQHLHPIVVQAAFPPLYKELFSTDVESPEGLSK
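Drosophila Schneider cells stably carrying a metallothionein-driven Gal4 DBD–ROR gamma fusion and a UAS-Photinus luciferase reporter were exposed to compound for 1 hr, then induced with copper sulfate (700 uM final) for 20 hr at ambient temperature before luminescence reading.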
CtBP-E1A blk = blocks the CtBP interaction with E1A. AlphaScreen GST-E1A/His-CtBP binding, 1536-well; stronger effect = lower value. activity change, % (concentration not given with the values). 0.49% of 340,000 active; in the data active = activity change below about -65%; inconclusive = mostly about -30% to -63%
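Protein mix (5X: 125 nM each GST-E1A, His-CtBP) was incubated with pinned compound 2 h at 37 deg C in dark, in 50 mM Tris pH 8.0 buffer with 300 mM NaCl. Glutathione donor and nickel acceptor beads followed; AlphaScreen signal read after 1 h.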
VP16 counter = counter-screen for ROR gamma inhibitors: Gal4-VP16 reporter | Drosophila S2 Gal4-VP16 UAS-luciferase, luminescence, 20 h | Potency, µM (doses to about 53.6 µM), for inactives: at the top dose activity, negative = inhibition, actives largely listed as inhibitors | 3.5% of 310,000 active | AID 2546;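 note: Gal4-VP16 expression switched on by copper sulfate through the metallothionein promoter; potency is the fitted concentration of half-maximal effect; nearly all actives have a fitted effect of over 50% in size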
PKM2 activator = PKM2 (human) enzyme activation; 0.34% of 260,000 active; purified PKM2, Kinase-Glo ATP luminescence, activation; response scale: 0% is enzyme alone, no compound; P14618; Potency, µM (series often up to 57.5 µM), inactives show at the top dose activation, actives largely listed as activators; note: potency is the fitted concentration of half-maximal effect; nearly all actives have a fitted effect of over 55% in size
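Kinase-Glo luminescence reports ATP generated from ADP (0.1 mM) and PEP (0.5 mM) by purified hPK-M2 after 1 h at room temperature, pH 7.2 imidazole buffer; intermediate enzyme activity allows detecting inhibitors and activators.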
The depositor's hits bear a star; [ ] = dose if it differs, or a comment. Unless noted, calls come from the whole dose curve; as a rule, active = well fitted curve in the direction sought with a large enough effect; inconclusive = small, poorly fitted or top-dose-only effect, or another doubt; inactive = no such curve, though single readings can be large; an effect the other way counts as inactive or inconclusive. % is set by controls: 0 for no effect and ±100 for the full control effect.

Screening CCc1noc(C)c1C(=O)Nc1cc(S(=O)(=O)N2CCOCC2)ccc1OC(C)C returned Six1-Eya2 inh -3 and CtBP-E1A blk 8.
For Cc1c(CCC(=O)O)c(=O)oc2cc(OCc3cccc(F)c3)ccc12 the results were Six1-Eya2 inh -12, RORg inh 17%, CtBP-E1A blk -12 and VP16 counter 1%.
`CCOc1ccc(N(CC(=O)N2CCOCC2)S(=O)(=O)c2ccc(F)cc2)cc1` gave Six1-Eya2 inh 0, RORg inh 6%, CtBP-E1A blk 4, VP16 counter -1% and PKM2 activator -3%.
For CN(C)C(=O)COC(=O)c1ccccc1NC(=O)c1ccco1 the results were Six1-Eya2 inh -5, RORg inh -2%, VP16 counter 7% and PKM2 activator -3%.
Screening O=c1c2c(-c3ccccc3)csc2nc2c3ccccc3c(NCCN3CCOCC3)nn12 returned Six1-Eya2 inh -82*, RORg inh 1.6µM*, CtBP-E1A blk -88*, VP16 counter 3.2µM* and PKM2 activator 2%.
`O=C(NC(=S)NC1CCCC1)c1ccccc1Br` gave Six1-Eya2 inh 9, RORg inh 4.5µM*, CtBP-E1A blk -4, VP16 counter inconclusive and PKM2 activator -1%.
For O=[N+]([O-])c1ccc(-c2cnc3ccccc3n2)cc1 the results were Six1-Eya2 inh -20, RORg inh 26%, CtBP-E1A blk -21, VP16 counter 19% and PKM2 activator -2%.
For C=CCNC(=S)Nc1cc(Cl)ccc1OC the results were Six1-Eya2 inh -2, RORg inh 13µM*, CtBP-E1A blk 0, VP16 counter inconclusive and PKM2 activator -12%.
`C/C(=N\NC(=O)C1CC1)c1ccc(Cl)cc1` gave Six1-Eya2 inh 0, RORg inh 32%, CtBP-E1A blk -8, VP16 counter -12% and PKM2 activator -5%.
Screening O=C1c2ccccc2NC(c2ccc(-c3ccc(Br)cc3)o2)N1O (stereo not drawn) returned Six1-Eya2 inh -9, RORg inh 7.1µM*, CtBP-E1A blk 0, VP16 counter inconclusive and PKM2 activator 4%.
COc1cccc(Cn2c(=O)c(-c3cn(C)c4ccccc34)nc3cnc(N4CCOCC4)nc32)c1 was read as RORg inh 6% and VP16 counter 2%.
CCn1c(=O)c(C(=O)NCCc2ccc(OC)c(OC)c2)c(O)c2ccccc21 was read as Six1-Eya2 inh -5, RORg inh -16% and VP16 counter -3%.
For Oc1ccc(/C=N/NC(=S)NCc2ccco2)cc1 the results were Six1-Eya2 inh -6, RORg inh 11µM*, CtBP-E1A blk -5, VP16 counter -10% and PKM2 activator 2%.
COc1ccc2[nH]c(=O)c(CN(C(=O)c3cccnc3)c3ccccc3C)cc2c1 was read as Six1-Eya2 inh 6, RORg inh 9%, CtBP-E1A blk -15, VP16 counter -4% and PKM2 activator -6%.
COC(=O)c1nc(NC(=S)NC(=O)c2cccs2)sc1C was read as Six1-Eya2 inh -5, RORg inh 4µM*, CtBP-E1A blk -2, VP16 counter 4.5µM* and PKM2 activator -12%.
Screening Cc1cc(C(=O)COc2ccc(F)cc2Br)c(C)n1C1CC1 returned Six1-Eya2 inh -15 and CtBP-E1A blk -3.
S=C(NCCc1ccccn1)Nc1cccc(Cl)c1 was read as Six1-Eya2 inh 3, RORg inh 5µM*, CtBP-E1A blk 4, VP16 counter 7.9µM* and PKM2 activator 1%.
CCC(C)(C)c1ccc(Oc2ccc(N)cc2)cc1 was read as Six1-Eya2 inh -16, RORg inh -13%, CtBP-E1A blk 3, VP16 counter 7.9µM* and PKM2 activator 1%.
For Cc1[nH]c2ccccc2c1C(=O)/C=C\c1ccccc1Cl the results were Six1-Eya2 inh 6, RORg inh 13µM*, CtBP-E1A blk 4, VP16 counter -3% and PKM2 activator inconclusive.
`O=S(=O)(Nc1cccc2cccnc12)c1ccc(S(=O)(=O)N2CCCC2)cc1` gave Six1-Eya2 inh -76*, RORg inh 2.5µM*, CtBP-E1A blk -90*, VP16 counter 5µM* and PKM2 activator 29%.
`CCN(CCCNc1cc2c(c(N)c1S(=O)(=O)O)C(=O)c1ccccc1C2=O)c1ccccc1` gave Six1-Eya2 inh -65* and CtBP-E1A blk -16.
`Oc1ccc(Cl)cc1-c1cc(-c2cccc(Br)c2)n[nH]1` gave Six1-Eya2 inh 0, RORg inh inconclusive, CtBP-E1A blk 3, VP16 counter 0.89µM* and PKM2 activator 0%.
C/C(=N\NC(=S)Nc1cccc(C)c1)c1cccc(N)c1 was read as Six1-Eya2 inh -16, RORg inh 4.5µM*, CtBP-E1A blk 2, VP16 counter 3.2µM* and PKM2 activator 7%.
`Cn1c(=O)c(-c2ccc(Cl)cc2)nc2cnc(OCc3ccccc3)nc21` gave RORg inh 15% and VP16 counter 4%.
Screening O=C(OCC(=O)N1CCCc2ccccc21)c1cncc(Br)c1 returned Six1-Eya2 inh -2, RORg inh inconclusive, CtBP-E1A blk 3, VP16 counter 1.1µM* and PKM2 activator -13%.
Screening CCCc1cc(-c2n[nH]c(=S)n2CC(C)C)cs1 returned Six1-Eya2 inh 2, RORg inh 3.5µM*, CtBP-E1A blk -1, VP16 counter 11µM* and PKM2 activator 3%.
CN[C@@H](C)C(=O)NC[C@H]1O[C@@H](n2cnc3c(N)ncnc32)[C@H](O)[C@@H]1O was read as Six1-Eya2 inh 3 and CtBP-E1A blk 3.
Screening COc1ccccc1/C=N/Nc1nncc2ccccc12 returned Six1-Eya2 inh -13, RORg inh 2µM*, CtBP-E1A blk -23, VP16 counter 4µM* and PKM2 activator -3%.
CCCn1c(-c2ccncc2)n[nH]c1=S was read as Six1-Eya2 inh -7, RORg inh inconclusive, CtBP-E1A blk -6, VP16 counter 6% and PKM2 activator -8%.
`O=C(CN1C(=O)NC2(CCCc3ccccc32)C1=O)N1CCCCC1` (stereo not drawn) gave Six1-Eya2 inh 8 and CtBP-E1A blk 5.
CCOC(=O)c1ccc(NC(=O)CC2Sc3ncnn3C2=O)cc1 (stereo not drawn) was read as Six1-Eya2 inh -1, RORg inh inconclusive, CtBP-E1A blk -1, VP16 counter 22µM* and PKM2 activator 13%.
Screening Cc1ccc(C)n1NC(=O)c1ccccc1[N+](=O)[O-] returned Six1-Eya2 inh -4, RORg inh -19%, CtBP-E1A blk -4, VP16 counter -25%[10 µM] and PKM2 activator 24%.
Screening COc1ccc2ncccc2c1Cc1c(OC)ccc2ncccc12 returned Six1-Eya2 inh -11 and CtBP-E1A blk -6.
